# Test results published in PubChem BioAssay (EPA / NIEHS).
# Results filed as inconclusive are left out. The source made the active and inactive calls. How the source made its calls, unless noted: active means hit-call score of the fitted dose curve at least 0.9, where 1 is the maximum; inactive means score below 0.9.
# What was measured:
# [1] = ATG_NFI_CIS: Attagene CIS-FACTORIAL HepG2 Assay for human Nuclear Factor I (NFI) (AID 2282989); conditions: HepG2 cis-regulatory reporter, NFI response element transcription; actives raise or lower the signal
# Method in brief: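 Cells: human liver HepG2, transiently transfected with promoter-regulated reporter transcription units. Exposure 24 h. Detection: fluorescent RT-PCR products separated by capillary electrophoresis, normalised to DMSO negative control.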
# [2] = molecular target: Myc proto-oncogene protein (Homo sapiens) (UniProt P01106); experiment: ATG_Myc_CIS: Attagene CIS-FACTORIAL HepG2 Assay for human Myelocytomatosis (Myc) Proto-Oncogene Transcription Factor (AID 2282990); conditions: HepG2, Attagene cis-reporter transcription factor activity; actives raise or lower the signal
# Method in brief: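 Transiently transfected HepG2 cells bearing cis-promoter reporter units for endogenous transcription factors; 24 h exposure. Reporter mRNA measured by RT-PCR, 6-FAM primer extension, HpaI cut and capillary electrophoresis; bidirectional fit relative to DMSO.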
# [3] = ATG_NRF2_ARE_CIS: Attagene CIS-FACTORIAL HepG2 Assay for human Nuclear Factor Erythroid 2 Related Factor 2 (NFR2) response to Antioxidant Response Elements (ARE) (AID 2282992); conditions: HepG2 Attagene ARE/NRF2 reporter, transcription factor activity; actives raise or lower the signal;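 on AC50: reporter mRNA level measured by RT-PCR and capillary electrophoresis fluorescence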
# Method in brief: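 HepG2 cells transiently transfected with multiplexed cis-regulated reporter transcription units measure endogenous transcription factor activity. Reporter mRNA at 24 h is quantified by RT-PCR, fluorescent labelling and capillary electrophoresis, with bidirectional fitting relative to DMSO.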
# [4] = ATG_Oct_MLP_CIS: Attagene CIS-FACTORIAL HepG2 Assay for human Octamer-Binding Transcription Factor (Oct) (AID 2282993); conditions: HepG2 Attagene cis-factorial Oct reporter, mRNA; actives raise or lower the signal
# Method in brief: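 HepG2, transient MRTU transfection, cis promoter elements; 24 h dosing; RT-PCR/CE fluorescence read-out of reporter mRNA; fit both directions vs DMSO.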
# [5] = molecular target: Cellular tumor antigen p53 (Homo sapiens) (UniProt P04637); experiment: ATG_p53_CIS: Attagene CIS-FACTORIAL HepG2 Assay for human p53 Transcription Factor (AID 2282994); conditions: HepG2 p53 cis-element reporter, Attagene mRNA; actives raise or lower the signal
# Method in brief: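 HepG2 cells transiently transfected with multiplexed cis-regulated reporter transcription units read endogenous TF activity. After 24 h compound exposure, reporter mRNA was quantified by RT-PCR, fluorescent labelling, HpaI digestion and capillary electrophoresis; bidirectional fits versus DMSO baseline.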
# [6] = BSK_3C_TissueFactor: BioMAP Diversity Plus: 3C Assay for Tissue Factor Biomarker Activity (AID 2282997); conditions: BioMAP 3C HUVEC, tissue factor biomarker readout; actives raise or lower the signal
# Method in brief: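 Primary human umbilical vein endothelial cells in the 3C system were exposed to test chemical for 24 h, then Tissue Factor measured by ELISA. Activity was fitted bidirectionally against DMSO as negative control and baseline.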
# [7] = BSK_3C_uPAR: BioMAP Diversity Plus: 3C Assay for Urokinase-type plasminogen activator receptor (uPAR) Biomarker Activity (AID 2282998); conditions: BioMAP 3C HUVEC, uPAR biomarker ELISA; actives raise or lower the signal
# Method in brief: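 A multiplexed primary-cell system built on human umbilical vein endothelium was used, with chemical present for 24 h before reading. Cell-surface uPAR was detected by ELISA; signal change in either direction counted against DMSO.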
# [8] = BSK_3C_VCAM1: BioMAP Diversity Plus: 3C Assay for Vascular cell adhesion molecule 1 (VCAM1) Biomarker Activity (AID 2282999); conditions: BioMAP 3C HUVEC, VCAM1 ELISA, cytokine-stimulated; actives raise or lower the signal
# Method in brief: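 Human umbilical vein endothelial cells (3C system), biomarker read by ELISA 24 h after dosing; bidirectional fit against DMSO baseline. Cytotoxicity tracked by SRB total-protein staining in parallel cultures at biomarker time.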
# [9] = BSK_4H_Eotaxin3: BioMAP Diversity Plus: 4H Assay for Eotaxin 3 Biomarker Activity (AID 2283000); conditions: primary human endothelial cells (HUVEC); actives raise or lower the signal;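 on outcome: CCL26 protein level quantified by ELISA in parallel with SRB cytotoxicity check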
# Method in brief: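 HUVEC, 24 h post-dose, ELISA for Eotaxin-3/CCL26. Gain or loss of signal fitted bidirectionally vs DMSO baseline.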
# [10] = molecular target: human Peroxisome Proliferator-activated Receptor delta (PPARd), PPARD (gene 5467) (UniProt Q03181); experiment: ATG_PPARd_TRANS: Attagene TRANS-FACTORIAL HepG2 Assay for human Peroxisome Proliferator-activated Receptor delta (PPARd) (AID 2283002; active means hit-call score of the fitted dose curve at least 0.9, where 1 is the maximum)
# Method in brief: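 HepG2 cells transiently transfected with GAL4-UAS multiplexed reporter units driven by exogenous chimeric NR-GAL4 proteins; 24 h compound exposure. Reporter mRNA measured by RT-PCR, 6-FAM primer extension, HpaI digestion and capillary electrophoresis; gain of signal fitted relative to DMSO.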
# [11] = read-out: Intercellular Adhesion Molecule 1 (ICAM1), ICAM1 (gene 3383); experiment: BSK_3C_ICAM1: BioMAP Diversity Plus: 3C Assay for Intercellular Adhesion Molecule 1 (ICAM1) Biomarker Activity (AID 2283003); conditions: primary human endothelial cells (HUVEC); actives raise or lower the signal
# Method in brief: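 Primary human umbilical vein endothelial cells in the BioMAP 3C system were exposed to chemicals for 24 h, then ICAM-1 was quantified by ELISA. Activity was fitted bidirectionally against the DMSO negative control baseline.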
# [12] = BSK_3C_Proliferation: Cell Proliferation Assessment in the BioMAP Diversity Plus: 3C Assay (AID 2283006); conditions: primary human endothelial cells (HUVEC);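 on AC50: potency may reflect either rise or fall in cell number versus DMSO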
# Method in brief: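 Human umbilical vein endothelial cells were grown sub-confluent and exposed to chemical for 48 h, then fixed with 10% TCA and stained with 0.1% sulforhodamine B; absorbance at 560 nm gave relative cell number, fitted bidirectionally against DMSO baseline.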
# [13] = molecular target: Peroxisome proliferator-activated receptor gamma (Homo sapiens) (UniProt P37231); experiment: ATG_PPARg_TRANS: Attagene TRANS-FACTORIAL HepG2 Assay for human Peroxisome Proliferator-activated Receptor-gamma (PPARg) (AID 2283007; active means hit-call score of the fitted dose curve at least 0.9, where 1 is the maximum)
# Method in brief: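 Multiplexed reporter transcription units in HepG2, 24 h dosing, reporter transcripts quantified by fluorescent RT-PCR and capillary electrophoresis. Increase over DMSO scored.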
# [14] = molecular target: Nuclear receptor subfamily 1 group I member 2 (Homo sapiens) (UniProt O75469); experiment: ATG_PXR_TRANS: Attagene TRANS-FACTORIAL HepG2 Assay for human Pregnane X Receptor (PXR) (AID 2283008; active means hit-call score of the fitted dose curve at least 0.9, where 1 is the maximum)
# Method in brief: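 HepG2 cells transiently transfected with multiple reporter units, here a PXR-GAL4 chimera driving a GAL4-UAS reporter; 24 h compound exposure. Reporter mRNA measured by RT-PCR, FAM labelling and capillary electrophoresis; gain of signal fitted against DMSO baseline.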
# [15] = molecular target: human Retinoic Acid Receptor gamma (RARg), RARG (gene 5916) (UniProt P13631); experiment: ATG_RARg_TRANS: Attagene TRANS-FACTORIAL HepG2 Assay for human Retinoic Acid Receptor gamma (RARg) (AID 2283009; active means hit-call score of the fitted dose curve at least 0.9, where 1 is the maximum)
# Method in brief: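 HepG2 cells transiently transfected with multiplexed reporter units expressing chimeric RARg-GAL4 and GAL4-UAS-driven reporters; 24 h compound exposure. Reporter mRNA quantified by RT-PCR with fluorescent labelling and capillary electrophoresis; gain-of-signal fitted relative to DMSO baseline.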
# [16] = ATG_NF_kB_CIS: Attagene CIS-FACTORIAL HepG2 Assay for human Nuclear Factor Kappa B (NF-kB) (AID 2282991); conditions: HepG2 Attagene cis-factorial NF-kB reporter mRNA; actives raise or lower the signal
# Method in brief: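 HepG2, transient multi-reporter transfection, cis promoter elements (endogenous TFs). 24 h exposure. Total RNA → RT → PCR → 6-FAM label → HpaI → CE. Gain/loss vs DMSO.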
# [17] = molecular target: human Peroxisome Proliferator-activated Receptor alpha (PPARa), PPARA (gene 5465) (UniProt Q07869); experiment: ATG_PPARa_TRANS: Attagene TRANS-FACTORIAL HepG2 Assay for human Peroxisome Proliferator-activated Receptor alpha (PPARa) (AID 2283001; active means hit-call score of the fitted dose curve at least 0.9, where 1 is the maximum)
# Method in brief: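 Measures transcriptional activity of an exogenous chimeric PPARa-Gal4 protein in transiently transfected HepG2 cells after 24 h dosing. Reporter mRNA quantified via RT-PCR and capillary electrophoresis; DMSO served as negative control.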
# [18] = molecular target: human RAR-related Orphan Receptor beta (RORb), RORB (gene 6096) (UniProt Q92753); experiment: ATG_RORb_TRANS: Attagene TRANS-FACTORIAL HepG2 Assay for human RAR-related Orphan Receptor beta (RORb) (AID 2283010; active means hit-call score of the fitted dose curve at least 0.9, where 1 is the maximum)
# Method in brief: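 HepG2 cells were transiently transfected with multiplexed GAL4-UAS reporter units expressing chimeric nuclear receptor–GAL4 proteins, then dosed for 24 h. Reporter mRNA was quantified by RT-PCR with fluorescent labelling and capillary electrophoresis; gain of signal was fitted relative to DMSO.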
# [19] = molecular target: human Retinoic Acid Receptor beta (RARb), RARB (gene 5915) (UniProt P10826); experiment: ATG_RARb_TRANS: Attagene TRANS-FACTORIAL HepG2 Assay for human Retinoic Acid Receptor beta (AID 2283004; active means hit-call score of the fitted dose curve at least 0.9, where 1 is the maximum)
# Method in brief: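 HepG2 cells transiently transfected with multiplexed GAL4-UAS reporter units expressing chimeric NR–Gal4 fusions; 24 h compound exposure. Reporter mRNA quantified by RT-PCR, 6-FAM labelling, HpaI digestion and capillary electrophoresis; gain-of-signal fitted against DMSO baseline.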
# [20] = molecular target: Retinoic acid receptor alpha (Homo sapiens) (UniProt P10276); experiment: ATG_RARa_TRANS: Attagene TRANS-FACTORIAL HepG2 Assay for human Retinoic Acid Receptor alpha (RARa) (AID 2283005; active means hit-call score of the fitted dose curve at least 0.9, where 1 is the maximum)
# Method in brief: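 HepG2 transiently transfected with multiplex GAL4-UAS reporter units including a human RARa–GAL4 chimera; 24 h compound exposure. Reporter mRNA quantified by RT-PCR, 6-FAM labeling and capillary electrophoresis; gain of signal versus DMSO.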
# Chain of Peroxisome proliferator-activated receptor gamma (Homo sapiens) (P37231 whole entry, looked up): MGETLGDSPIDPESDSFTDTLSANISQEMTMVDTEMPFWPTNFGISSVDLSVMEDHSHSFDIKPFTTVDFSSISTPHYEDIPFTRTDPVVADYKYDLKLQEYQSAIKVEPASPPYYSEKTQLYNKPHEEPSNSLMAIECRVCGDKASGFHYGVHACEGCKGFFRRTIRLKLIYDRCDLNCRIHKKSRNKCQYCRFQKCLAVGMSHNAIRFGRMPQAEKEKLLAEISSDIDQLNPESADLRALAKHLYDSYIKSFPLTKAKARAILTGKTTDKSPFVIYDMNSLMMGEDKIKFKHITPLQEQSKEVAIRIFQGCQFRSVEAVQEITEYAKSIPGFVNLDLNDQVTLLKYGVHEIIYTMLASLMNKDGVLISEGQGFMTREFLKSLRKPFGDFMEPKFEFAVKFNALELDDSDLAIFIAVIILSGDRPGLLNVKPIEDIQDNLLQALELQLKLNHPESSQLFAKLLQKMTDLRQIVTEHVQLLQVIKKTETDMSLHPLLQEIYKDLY
# Chain of Myc proto-oncogene protein (Homo sapiens) (P01106 whole entry, looked up): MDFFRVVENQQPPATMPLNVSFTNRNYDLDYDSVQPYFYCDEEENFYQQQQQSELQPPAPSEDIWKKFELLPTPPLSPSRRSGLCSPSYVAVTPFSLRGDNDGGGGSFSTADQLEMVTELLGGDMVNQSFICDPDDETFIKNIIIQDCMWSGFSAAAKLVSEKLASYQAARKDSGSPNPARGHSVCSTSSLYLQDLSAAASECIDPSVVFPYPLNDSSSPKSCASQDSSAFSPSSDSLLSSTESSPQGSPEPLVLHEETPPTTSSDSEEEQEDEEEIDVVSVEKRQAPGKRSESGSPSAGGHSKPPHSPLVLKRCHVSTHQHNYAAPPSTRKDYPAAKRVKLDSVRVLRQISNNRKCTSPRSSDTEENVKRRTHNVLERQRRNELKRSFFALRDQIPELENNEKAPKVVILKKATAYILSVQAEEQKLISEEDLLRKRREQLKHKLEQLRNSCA
# Chain of Nuclear receptor subfamily 1 group I member 2 (Homo sapiens) (O75469 whole entry, looked up, the tested form may be a part): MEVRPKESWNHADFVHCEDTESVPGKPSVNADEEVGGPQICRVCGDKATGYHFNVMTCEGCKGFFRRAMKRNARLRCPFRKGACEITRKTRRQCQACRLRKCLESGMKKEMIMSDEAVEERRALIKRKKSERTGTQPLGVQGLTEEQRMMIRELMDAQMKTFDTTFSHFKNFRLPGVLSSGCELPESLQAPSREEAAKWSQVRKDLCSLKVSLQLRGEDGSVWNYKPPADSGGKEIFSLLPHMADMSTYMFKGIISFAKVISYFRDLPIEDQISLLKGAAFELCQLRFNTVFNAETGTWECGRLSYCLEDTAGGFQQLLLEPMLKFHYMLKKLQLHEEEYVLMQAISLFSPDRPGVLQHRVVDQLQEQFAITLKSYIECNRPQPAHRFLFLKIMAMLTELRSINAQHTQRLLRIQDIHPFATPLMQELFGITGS
# Chain of Cellular tumor antigen p53 (Homo sapiens) (P04637 whole entry, looked up): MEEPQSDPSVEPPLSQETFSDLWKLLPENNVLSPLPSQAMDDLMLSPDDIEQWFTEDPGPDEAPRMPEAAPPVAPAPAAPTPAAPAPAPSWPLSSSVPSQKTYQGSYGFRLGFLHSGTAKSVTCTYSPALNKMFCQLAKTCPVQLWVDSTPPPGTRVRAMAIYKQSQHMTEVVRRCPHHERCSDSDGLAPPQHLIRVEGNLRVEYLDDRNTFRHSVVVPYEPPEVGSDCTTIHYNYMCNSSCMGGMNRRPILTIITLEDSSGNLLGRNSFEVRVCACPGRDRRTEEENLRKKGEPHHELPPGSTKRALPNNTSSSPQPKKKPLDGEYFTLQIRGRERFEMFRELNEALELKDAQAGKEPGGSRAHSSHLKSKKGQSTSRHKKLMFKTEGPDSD
# Chain of human Peroxisome Proliferator-activated Receptor delta (PPARd), PPARD (gene 5467) (Q03181 whole entry, looked up, the tested form may be a part): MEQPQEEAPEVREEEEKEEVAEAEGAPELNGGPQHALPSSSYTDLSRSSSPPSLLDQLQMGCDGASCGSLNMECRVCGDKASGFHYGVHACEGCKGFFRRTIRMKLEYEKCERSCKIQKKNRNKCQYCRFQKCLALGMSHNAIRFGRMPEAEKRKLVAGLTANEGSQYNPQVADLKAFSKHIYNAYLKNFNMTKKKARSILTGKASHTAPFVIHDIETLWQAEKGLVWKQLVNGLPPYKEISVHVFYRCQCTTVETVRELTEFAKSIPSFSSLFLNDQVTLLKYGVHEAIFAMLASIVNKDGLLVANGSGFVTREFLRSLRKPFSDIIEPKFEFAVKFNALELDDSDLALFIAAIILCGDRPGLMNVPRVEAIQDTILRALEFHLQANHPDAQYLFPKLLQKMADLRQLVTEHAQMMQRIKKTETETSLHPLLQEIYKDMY
# Chain of human Retinoic Acid Receptor gamma (RARg), RARG (gene 5916) (P13631 whole entry, looked up, the tested form may be a part): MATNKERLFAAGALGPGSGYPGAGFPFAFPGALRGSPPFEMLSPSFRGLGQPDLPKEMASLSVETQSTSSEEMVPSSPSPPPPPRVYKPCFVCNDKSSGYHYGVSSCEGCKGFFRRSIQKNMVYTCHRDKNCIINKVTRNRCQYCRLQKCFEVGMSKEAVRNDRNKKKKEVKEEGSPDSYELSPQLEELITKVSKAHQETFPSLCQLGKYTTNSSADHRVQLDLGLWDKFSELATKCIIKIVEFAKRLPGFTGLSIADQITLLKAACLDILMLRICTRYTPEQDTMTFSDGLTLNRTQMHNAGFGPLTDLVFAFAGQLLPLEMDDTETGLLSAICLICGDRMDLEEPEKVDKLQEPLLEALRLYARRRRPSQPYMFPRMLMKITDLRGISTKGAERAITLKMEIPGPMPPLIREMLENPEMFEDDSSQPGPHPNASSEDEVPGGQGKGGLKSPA
# Chain of Retinoic acid receptor alpha (Homo sapiens) (P10276 whole entry, looked up, the tested form may be a part): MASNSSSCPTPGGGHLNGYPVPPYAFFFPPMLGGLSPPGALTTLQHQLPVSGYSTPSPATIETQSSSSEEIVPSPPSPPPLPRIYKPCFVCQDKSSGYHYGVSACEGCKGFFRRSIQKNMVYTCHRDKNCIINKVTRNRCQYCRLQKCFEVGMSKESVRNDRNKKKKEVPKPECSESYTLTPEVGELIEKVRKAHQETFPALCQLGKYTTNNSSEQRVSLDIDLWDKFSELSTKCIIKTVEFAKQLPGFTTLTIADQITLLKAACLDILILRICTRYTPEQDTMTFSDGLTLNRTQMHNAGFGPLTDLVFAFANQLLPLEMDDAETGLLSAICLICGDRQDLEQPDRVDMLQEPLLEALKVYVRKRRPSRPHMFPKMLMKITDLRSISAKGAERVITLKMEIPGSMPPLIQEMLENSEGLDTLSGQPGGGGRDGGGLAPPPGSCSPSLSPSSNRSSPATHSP
# Chain of human Peroxisome Proliferator-activated Receptor alpha (PPARa), PPARA (gene 5465) (Q07869 whole entry, looked up, the tested form may be a part): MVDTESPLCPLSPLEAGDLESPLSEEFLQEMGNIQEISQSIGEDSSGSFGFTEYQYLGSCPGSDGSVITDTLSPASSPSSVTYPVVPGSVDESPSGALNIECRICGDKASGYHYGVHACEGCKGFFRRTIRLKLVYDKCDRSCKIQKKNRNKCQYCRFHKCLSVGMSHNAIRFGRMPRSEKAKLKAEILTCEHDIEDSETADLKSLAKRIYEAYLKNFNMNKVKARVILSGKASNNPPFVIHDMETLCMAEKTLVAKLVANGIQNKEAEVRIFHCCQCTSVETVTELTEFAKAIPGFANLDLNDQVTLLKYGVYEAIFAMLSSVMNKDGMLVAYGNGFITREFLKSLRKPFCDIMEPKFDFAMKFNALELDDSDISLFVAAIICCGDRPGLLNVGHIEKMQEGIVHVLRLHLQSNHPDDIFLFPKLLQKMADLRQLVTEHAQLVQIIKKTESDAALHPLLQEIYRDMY
# Chain of human Retinoic Acid Receptor beta (RARb), RARB (gene 5915) (P10826 whole entry, looked up, the tested form may be a part): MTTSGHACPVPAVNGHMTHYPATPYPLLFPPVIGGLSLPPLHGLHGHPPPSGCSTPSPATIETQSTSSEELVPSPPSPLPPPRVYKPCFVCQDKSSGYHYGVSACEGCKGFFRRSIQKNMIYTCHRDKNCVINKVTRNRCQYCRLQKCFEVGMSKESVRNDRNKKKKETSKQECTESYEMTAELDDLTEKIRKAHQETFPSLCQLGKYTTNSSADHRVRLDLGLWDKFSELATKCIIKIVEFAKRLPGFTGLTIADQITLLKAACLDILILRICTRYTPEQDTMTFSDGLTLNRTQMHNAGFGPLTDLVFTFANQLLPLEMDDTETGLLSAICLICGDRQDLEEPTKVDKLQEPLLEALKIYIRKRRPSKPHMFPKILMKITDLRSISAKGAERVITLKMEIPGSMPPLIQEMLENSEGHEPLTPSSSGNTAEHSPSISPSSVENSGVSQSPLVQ
# Chain of human RAR-related Orphan Receptor beta (RORb), RORB (gene 6096) (Q92753 whole entry, looked up, the tested form may be a part): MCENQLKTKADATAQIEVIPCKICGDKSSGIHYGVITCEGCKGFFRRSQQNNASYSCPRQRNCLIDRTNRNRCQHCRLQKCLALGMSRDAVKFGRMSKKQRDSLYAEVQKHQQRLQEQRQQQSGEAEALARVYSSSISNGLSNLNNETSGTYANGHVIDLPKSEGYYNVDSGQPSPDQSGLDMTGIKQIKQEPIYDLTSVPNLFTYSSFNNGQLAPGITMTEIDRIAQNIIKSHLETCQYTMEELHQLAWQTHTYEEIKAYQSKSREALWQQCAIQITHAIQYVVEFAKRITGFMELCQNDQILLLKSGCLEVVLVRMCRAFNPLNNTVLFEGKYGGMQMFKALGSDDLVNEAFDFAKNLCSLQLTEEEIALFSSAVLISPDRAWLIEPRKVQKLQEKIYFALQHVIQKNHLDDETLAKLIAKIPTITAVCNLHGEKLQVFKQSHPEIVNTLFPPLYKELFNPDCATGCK
compound,measurement,setting,value
CCCCCCCCCCCCCN1CC(C)OC(C)C1 (stereo not drawn),outcome,[1],inactive
same,outcome,[2],inactive
same,AC50,[3],47 µM (active)
same,outcome,[4],inactive
same,outcome,[5],inactive
same,outcome,[6],inactive
same,outcome,[7],inactive
same,outcome,[8],inactive
same,outcome,[9],inactive
same,outcome,[10],inactive
same,outcome,[11],inactive
same,AC50,[12],14.5 µM (active)
same,outcome,[13],inactive
same,AC50,[14],26.2 µM (active)
same,outcome,[15],inactive
[O-][Cl+]O,outcome,[1],inactive
same,outcome,[2],inactive
same,outcome,[16],inactive
same,outcome,[3],inactive
same,outcome,[4],inactive
same,outcome,[5],inactive
same,outcome,[6],inactive
same,outcome,[7],inactive
same,outcome,[8],inactive
same,outcome,[9],inactive
same,outcome,[11],inactive
same,outcome,[12],inactive
same,outcome,[14],inactive
COc1cc(C=O)cc2c1[C@H](COC(N)=O)[C@]1(OC(C)=O)ON2C[C@H]2[C@@H]1N2C(C)=O,AC50,[1],52 µM (active)
same,AC50,[2],7.48 µM (active)
same,AC50,[3],17 µM (active)
same,AC50,[4],0.179 µM (active)
same,AC50,[5],5.95 µM (active)
same,AC50,[6],6.64 µM (active)
same,AC50,[7],11.6 µM (active)
same,AC50,[8],22.1 µM (active)
same,AC50,[9],6.01 µM (active)
same,outcome,[17],inactive
same,outcome,[10],inactive
same,AC50,[11],23.3 µM (active)
same,AC50,[12],0.369 µM (active)
same,outcome,[13],inactive
CNC(=O)Oc1cccc2c1OC(C)(C)C2,outcome,[1],inactive
same,outcome,[2],inactive
same,outcome,[3],inactive
same,outcome,[4],inactive
same,outcome,[5],inactive
same,outcome,[6],inactive
same,outcome,[7],inactive
same,outcome,[8],inactive
same,outcome,[9],inactive
same,outcome,[10],inactive
same,outcome,[11],inactive
same,outcome,[12],inactive
same,outcome,[13],inactive
same,outcome,[14],inactive
same,outcome,[18],inactive
O=P(OCCCl)(OCCCl)OCCCl,outcome,[1],inactive
same,outcome,[2],inactive
same,outcome,[3],inactive
same,outcome,[4],inactive
same,outcome,[5],inactive
same,outcome,[6],inactive
same,outcome,[7],inactive
same,outcome,[8],inactive
same,outcome,[9],inactive
same,outcome,[11],inactive
same,outcome,[19],inactive
same,outcome,[20],inactive
same,outcome,[12],inactive
same,outcome,[13],inactive
same,outcome,[14],inactive
same,outcome,[15],inactive
